Source: PubChem BioAssay (National Center for Advancing Translational Sciences (NCATS))
Coupling enz – counter-screen for Giardia aldolase inhibitors: coupling enzyme system. coupling enzyme system counterscreen, AmpLite Red fluorescence. activity change, negative = inhibition, % at 58.2 µM, hits read low. 290,000 compounds, 0.67% hits. AID 2472; in the data active = activity change below about -30%
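First, compound is pin-transferred into glyceraldehyde-3-phosphate coupling-enzyme reagent at 57.5 uM final and held 10 min at RT. Next, substrate, coupling system and AmpLite Red are added. After 20 min RT, fluorescence (525/598 nm) is read.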
RORg inh – blocks mouse ROR gamma transcriptional activity. Drosophila S2 Gal4-RORgamma UAS-luciferase reporter, 20 h. Potency, µM (titrated, usually from 53.6 µM), for inactives: at the highest dose activity change, negative = inhibition, hits mostly inhibitors. 310,000 compounds, 5.4% hits; note: potency is the fitted concentration of half-maximal effect; nearly all actives have a fitted effect of over 60% in size
Target sequence (P51450 whole entry, looked up, the tested form may be a part): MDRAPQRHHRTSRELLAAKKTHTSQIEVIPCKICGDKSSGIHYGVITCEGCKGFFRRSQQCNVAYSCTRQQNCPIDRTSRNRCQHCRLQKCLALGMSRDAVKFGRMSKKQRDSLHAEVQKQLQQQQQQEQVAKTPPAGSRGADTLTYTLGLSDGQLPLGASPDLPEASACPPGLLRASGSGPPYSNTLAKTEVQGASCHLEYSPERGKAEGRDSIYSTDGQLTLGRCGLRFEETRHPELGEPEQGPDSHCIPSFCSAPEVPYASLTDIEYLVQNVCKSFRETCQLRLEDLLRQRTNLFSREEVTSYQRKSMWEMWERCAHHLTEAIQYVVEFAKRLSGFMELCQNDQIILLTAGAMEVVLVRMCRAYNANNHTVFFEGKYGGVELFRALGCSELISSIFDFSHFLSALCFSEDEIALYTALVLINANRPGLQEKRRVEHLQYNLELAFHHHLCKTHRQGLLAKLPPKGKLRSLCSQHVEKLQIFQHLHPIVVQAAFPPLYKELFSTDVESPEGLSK
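Drosophila S2 cells stably expressing Gal4-DBD/mouse RORγ fusion under metallothionein promoter plus UAS-luciferase; compound 1 h, then 700 uM CuSO4 induction for 20 h at ambient temperature; inhibition read as reduced luminescence.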
ELG1 DNA repair – blocks ELG1-dependent DNA repair in HEK293T cells; Potency, µM (highest dose often 46.1 µM), for inactives: at the top dose activity change, negative = inhibition, actives largely listed as inhibitors; HEK293T ELG1-luciferase reporter, luminescence, 16 h; DNA damage induced by 5-fluorouridine; 330,000 compounds, 2.3% hits; note: potency is the fitted concentration of half-maximal effect; nearly all actives have a fitted effect of over 55% in size
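In this reporter screen, reduction of luminescence relative to DMSO vehicle indicated activity. Compounds and 5-fluorouridine were added together to 2,000 cells per well, incubated for 16 hr at 37 °C, then developed with ONE-Glo.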
TSHR antag – antagonists of human thyroid stimulating hormone receptor | TSHR-expressing cells, TSH-stimulated cAMP HTRF, 2 h; active compounds read low | activity change, negative = inhibition, % at 11.5 µM | 330,000 compounds, 0.2% hits | AID 504810;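 active = activity change below a set negative limit, meaning inhibition stronger than a set level, cut at about -70% in these data; inconclusive = activity change between two set negative limits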
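Cell-based HTRF cAMP assay; TSHR cells + compound, TSH EC80 (4nM final), 2 h, 37 deg C. Lysis with anti-cAMP cryptate and cAMP-d2, 30 min RT, read 665/620 nm.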
Gal4-VP16 FLuc – Gal4-VP16 reporter inhibition counter-screen | Potency, µM (series often up to 53.6 µM), for inactives: top-dose activity, negative = inhibition, most hits filed as inhibitors | Drosophila S2 Gal4-VP16 UAS-luciferase, luminescence, 20 h | 310,000 compounds, 3.5% hits;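 note: Gal4-VP16 expression switched on by copper sulfate through the metallothionein promoter; potency is the fitted concentration of half-maximal effect; nearly all actives have a fitted effect of over 50% in size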
* = called active by the depositor; ? = inconclusive; nt = no result given; [ ] = another dose, or the depositor's remark. Shown are actives, neighbours in structure and some others; about 8% of the full set was active somewhere. Unless noted, calls come from the whole dose curve; as a rule, active = well fitted curve in the direction sought with a large enough effect; inconclusive = small, poorly fitted or top-dose-only effect, or another doubt; inactive = no such curve, though single readings can be large; an effect the other way counts as inactive or inconclusive. % is set by controls: 0 for no effect and ±100 for the full control effect.

SMILES	Coupling enz	RORg inh	ELG1 DNA repair	TSHR antag	Gal4-VP16 FLuc
C[C@@H](C(=O)O)c1ccc(C(=O)c2cccs2)cc1	5	7%[2.98 µM]	nt	nt	7%[17 µM]
Nc1cccc(-n2nnnc2CN2CCOCC2)c1	-31*	3%	-9%	9	-14%
CC(Nc1nc(-c2ccccc2)nc2ccccc12)c1ccccc1 (stereo not given)	-3	28%	?	27	-4%
Cc1nnsc1NC(=O)OCc1ccc(Cl)cc1Cl	3	?	2%	33	-9%
O=C(NC(=S)NCc1ccccc1)c1cccnc1	5	11µM*	18%	13	?
CC(C)c1onc(-c2c(Cl)cccc2Cl)c1COc1ccc(/C=C/c2cccc(C(=O)O)c2)c(Cl)c1	12	-45%	nt	nt	5.6µM*
CN(C)c1ccc(SC#N)cc1	2	-23%	18µM*	-5	?
Cc1ccccc1NC(=O)CCCSc1nc2ccccc2s1	-8	13µM*	16%	-2	2.5µM*
COc1ccc(/C(C)=N/OC/C(O)=C(\C#N)c2nc3ccccc3[nH]2)cc1OC	-1	10µM*	0%	5	-9%
N#C/C(=N\Nc1ccc(S(=O)(=O)N2CCCCCC2)cc1)C(N)=S	5	11µM*	21µM*	-48	?
O=C(O)CCN1C(=O)C(=C2CCCCCC2)SC1=S	-2	?	0%	-26	2%
CC(C)(CNC(=O)Cc1ccc(Cl)cc1Cl)N1CCCCC1	3	-2%	-4%	-4	4%
O=C(Nc1ccc(N2CCOCC2)nc1N1CCOCC1)c1cccc(C(F)(F)F)c1	-4	25%	0%	19	9%
COC(CN(C)S(=O)(=O)c1cc2c3c(c1)CCN3C(=O)CC2)OC	3	-3%	4%	-4	3%
O=S(=O)(c1ccc(NC(=S)N2CCN(c3ccccc3F)CC2)cc1)N1CCOCC1	-6	-70%	23µM*	9	?
COc1cc(NC(=O)NCC2CCN(Cc3ccccc3C)CC2)cc(OC)c1OC	0	-2%	-6%	25	8%
CCOC(=O)C1CCCCN1C(=O)/C(=C/c1ccc(OC)cc1)c1ccc(OC)c(OC)c1 (stereo not given)	nt	nt	18µM*	11	nt
N=C1SCC(=O)N1c1ncc(Cc2ccccc2Cl)s1	0	126µM*	?	-18	0.71µM*
CC1CCCCC1NC(=O)c1cccc(NC2=NC3CS(=O)(=O)CC3S2)c1 (stereo not given)	1	-11%	0%	3	2%
Cc1ccc(-n2cc[nH]c2=S)cc1C	-1	0.05µM*	5%	-2	-92%
O=[N+]([O-])c1ccccc1S(=O)(=O)N1CCSCC1	nt	nt	14%	7	nt
Cc1cnc(C(=O)NC2CCSc3ccccc32)cn1 (stereo not given)	0	-27%	8%	-6	5%
COc1ccc(Nc2ncc(C(=O)N3CCN(Cc4ccccc4)CC3)c3ccccc23)cc1	-2	-2%	16µM*	-11	1%
O=C(Cc1ccc(Cl)cc1)NNC(=S)NC(=O)c1cccs1	-5	-42%	-3%	-8	-8%
Cc1c(CCC(=O)NCCCN2CCCC2=O)c(=O)oc2c(C)c(O)ccc12	0	0%	12%	-6	0%
SMILES	Coupling enz	RORg inh	ELG1 DNA repair	TSHR antag	Gal4-VP16 FLuc
N#C/C(=C1/SCC(c2ccccc2Cl)S1)n1ccnc1 (stereo not given)	nt	44%[10 µM]	nt	nt	-23%
CC1CC(C)CN(C(=O)CCCn2c(=S)[nH]c3ccccc3c2=O)C1 (stereo not given)	1	7.9µM*	?	10	13µM*
CCC/C=N/NC(=O)c1ccccc1O	5	10µM*	14%	-11	-81%
S=C(Nc1ccc(Br)cc1Cl)NN1CCOCC1	0	3.5µM*	1%	0	18µM*
Cc1ccc(NC(=S)NNC(=O)CSc2nnc(-c3ccc(Cl)cc3)n2C2CCCCC2)cc1	8	11µM*	-1%	-4	?
COc1ccccc1/C=C/C=N/n1c(-c2ccco2)n[nH]c1=S	1	0.63µM*	-3%	-13	2%
C[C@]12CCC(=O)C=C1CCC1C2C(O)C[C@]2(C)C1CC[C@]2(O)C(=O)COC(=O)CCC(=O)O (stereo not given in full)	2	3%	nt	nt	1%
Cc1noc(C)c1C(=O)N1CCC2(CC1)CCN(c1cccc(-c3ccccc3)c1)CC2	-15	?	nt	nt	?
Cc1cccc(NC(=S)NNC(=O)CCn2cc(C)cn2)c1	nt	0.11µM*	12%	48	1µM*
CC(=O)N1CC=CC1(CC(C)C)C(=O)NCc1ccc(C)o1 (stereo not given)	5	23%	nt	nt	29%
CCN(Cc1ccccc1)C(=O)c1nn(-c2ccc(OC)cc2)c(=O)c2c1c1ccccc1n2C	0	33%	18µM*	-5	?
O=C(Cc1ccc(F)cc1)Nc1ccc2[nH]ncc2c1	1	38%[1.91 µM]	-19%	14	7%
COc1ccc(CCC(=O)NNC(=S)NCc2ccc(F)cc2)cc1	2	7.9µM*	-15%	-7	-19%
c1ccc(CCc2nn3c(Cn4cnc5ccccc54)nnc3s2)cc1	2	43%	-17%	2	-5%[0.365 µM]
CC(C)C1=NN(C(=O)c2cccnc2)C(O)(C(F)(F)F)C1 (stereo not given)	1	-49%	-5%	16	?
CCC/C(C#Cc1ccsc1)=C1/c2ccccc2C(=O)N1c1ccccc1	nt	nt	?	26	nt
CS(=O)(=O)N(CC(=O)N/N=C/c1cc([N+](=O)[O-])ccc1Cl)c1ccccc1	-14	11%	2%	-17	2%
O=C(NC1CC2CCCC(C1)N2S(=O)(=O)c1ccccc1)c1ccccc1 (stereo not given)	-5	?	?	-10	13µM*
CCOc1ccccc1NC(=O)c1c(NC(=O)CCC(=O)O)sc2c1CCCCC2	-6	10µM*	-1%	-10	?
COc1cc(C)nc(-n2nc(C)cc2OC)n1	1	3.2µM*	0%	2	?
CN(C)/C(=N\S(=O)(=O)c1ccc(Cl)cc1)c1ccc(F)cc1	6	16%	-13%	-13	0%
O=C(N/N=C/C1CC=CCC1)c1ccc(Cl)cc1O (stereo not given)	1	13µM*	9%	-41	10µM*
CSc1ccccc1NC(=O)c1cc(-c2cccnc2)nc2ccc(Br)cc12	3	-11%	23µM*	-11	-25%
Clc1cccc(CSc2nccn2-c2ccccc2)c1	-3	5µM*	8%	13	-4%
S=C(Nc1ccccc1Cl)N1CCN(Cc2ccccc2)CC1	2	?	-2%	3	6%
